Results filed as inconclusive are left out. Active and inactive are the calls of the source. Unless noted, calls come from the whole dose curve; as a rule, active = well fitted curve in the direction sought with a large enough effect in the repeat runs; inconclusive = weak or mixed curves; inactive = no such curve, though single readings can be large; an effect the other way counts as inactive or inconclusive.
Columns and labels:
[1] = target: Thyrotropin-releasing hormone receptor (Homo sapiens) (UniProt P34981); assay: qHTS assay to identify small molecule agonists of the thyrotropin-releasing hormone receptor (TRHR) signaling pathway (AID 1346891; calls by dose curve;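 note: HEK293 cells expressing TRHR with calcium dye readout; series mostly up to about 58 µM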)
In short: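 Compounds were tested as agonists at 15 concentrations, in triplicate, on TRHR-Hek293 cells; calcium-sensitive dye fluorescence was recorded for 3 min following addition.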

[2] = Human pregnane X receptor (PXR) small molecule agonists, qHTS cell viability counter screen (AID 1346977); note: nearly all actives have a fitted effect of over 50% in size
In short: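 Viability counter screen: CellTiter-Fluor signal in PXR-Luc HepG2 cells, 24hr compound exposure, 37C, 5% CO2.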

[3] = Caspase-3/7 induction in HepG2 cells by small molecules, qHTS assay (AID 1346978); note: nearly all actives have a fitted effect of over 15% in size
In short: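 Wild-type HepG2 cells (2,000/well) were settled 5 h at 37 C, 5% CO2, then exposed to compounds in DMSO for 17 h. Caspase-3/7 activity was read by luminescence 30 min after adding Caspase-Glo 3/7 reagent at room temperature.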

[4] = Caspase-3/7 induction in CHO-K1 cells by small molecules, qHTS cell viability counter screen (AID 1346979); note: nearly all actives have a fitted effect of over 35% in size
In short: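 Viability readout by fluorescence (CellTiter-Fluor) on wild-type CHO-K1 cells exposed for 16hr at 37C and 5% CO2 to compounds delivered in DMSO; reagent incubated 1hr before reading.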

[5] = Caspase-3/7 induction in CHO-K1 cells by small molecules, qHTS assay (AID 1346980); note: nearly all actives have a fitted effect of over 15% in size
In short: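 Wild-type cells were seeded at 1,500 per well and settled 5 hr at 37 C, 5% CO2, then exposed to DMSO-dissolved compounds for 17 hr. Caspase-Glo 3/7 reagent was added, and luminescence was read after 30min at room temperature.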

[6] = Caspase-3/7 induction in HepG2 cells by small molecules, qHTS cell viability counter screen (AID 1346981); note: series mostly up to about 92 µM; nearly all actives have a fitted effect of over 30% in size
In short: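 Counter screen for cytotoxicity: HepG2 exposed 16 hr to compounds, then CellTiter-Fluor viability signal (fluorescence, 1 hr reagent incubation).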

[7] = target: Cytochrome P450 2C19 (Homo sapiens) (UniProt P33261); assay: Cytochrome P450 Family 2 Subfamily C Member 19 (CYP2C19) small molecule antagonists: luciferase reporter qHTS assay (AID 1671197); note: nearly all actives have a fitted effect of over 65% in size; note: potency is the fitted concentration of half-maximal effect; for activity change, negative = inhibition: series mostly up to about 120 µM
In short: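 Enzyme-substrate mix with proluciferin substrate (P450-Glo CYP2C19 system) preincubated with compounds 10 min at room temperature; NADPH regeneration solution added, 37C for 1 h; detection reagent stops reaction, luminescence read after 20 min. Ketoconazole positive control.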

[8] = target: Cytochrome P450 2C9 (Homo sapiens) (UniProt P11712); assay: Cytochrome P450 Family 2 Subfamily C Member 9 (CYP2C9) small molecule antagonists: luciferase reporter qHTS assay (AID 1671198); note: nearly all actives have a fitted effect of over 50% in size; note: potency is the fitted concentration of half-maximal effect; for activity change, negative = inhibition: series mostly up to about 120 µM
In short: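 CYP2C9 activity was measured with a P450-Glo proluciferin substrate. Enzyme–substrate mix was held with compound for 10 min at room temperature, then NADPH regeneration solution was added for 1 h at 37C. Luciferin product was read as luminescence.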

[9] = target: Cytochrome P450 1A2 (Homo sapiens) (UniProt P05177); assay: Cytochrome P450 Family 1 Subfamily A Member 2 (CYP1A2) small molecule antagonists: luciferase reporter qHTS assay (AID 1671199); note: nearly all actives have a fitted effect of over 50% in size; note: potency is the fitted concentration of half-maximal effect; for activity change, negative = inhibition: series mostly up to about 120 µM
In short: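 Signal from luciferin formed by CYP1A2 from a proluciferin substrate is read as luminescence, expressed in relative luminescence units. Compounds sit with enzyme 10 min, NADPH-driven reaction runs 1 h, all at room temperature.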

[10] = target: Voltage-gated inwardly rectifying potassium channel KCNH2 (Homo sapiens) (UniProt Q12809); assay: Human Ether-a-go-go-Related Gene (hERG) channel small molecule antagonists: fluorescence cell-based qHTS assay (AID 1671200);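 note: hERG-expressing U2OS cells given a thallium stimulus after FluxOR II dye loading; series mostly up to about 77 µM; nearly all actives have a fitted effect of over 50% in size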
In short: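 Thallium served as the potassium surrogate; its influx into dye-loaded U2OS cells carrying the channel was measured by fluorescence over 2 min.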

[11] = target: Nuclear receptor subfamily 1 group I member 2 (Homo sapiens) (UniProt O75469); assay: Human pregnane X receptor (PXR) small molecule agonists, qHTS assay (AID 1346982); note: nearly all actives have a fitted effect of over 35% in size; note: potency is the fitted concentration of half-maximal effect
In short: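 Luminescence (ONE-Glo, 30 min RT) after 24 hr compound exposure of PXR-Luc HepG2 cells; cells rested 5 hr post-plating in 5% charcoal-stripped FBS medium.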

[12] = target: Cytochrome P450 2D6 (Homo sapiens) (UniProt P10635); assay: Cytochrome P450 Family 2 Subfamily D Member 6 (CYP2D6) small molecule antagonists: luciferase reporter qHTS assay (AID 1671196); note: nearly all actives have a fitted effect of over 50% in size; note: potency is the fitted concentration of half-maximal effect; for activity change, negative = inhibition: series mostly up to about 120 µM
In short: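 Inhibition of CYP2D6 was gauged by loss of luminescence, since light produced tracks the luciferin generated from a proluciferin substrate. A 10 min room-temperature preincubation preceded 1 h NADPH-supported turnover.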

[13] = target: Cytochrome P450 3A4 (Homo sapiens) (UniProt P08684); assay: Cytochrome P450 Family 3 Subfamily A Member 4 (CYP3A4) small molecule antagonists: luciferase reporter qHTS assay (AID 1671201)
In short: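 Relative luminescence units after 20 min with luciferin detection reagent served as read-out. Beforehand, CYP3A4 turned over a proluciferin substrate for 1 h at room temperature with NADPH regeneration, following 10 min compound preincubation.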

[14] = target: Nuclear receptor subfamily 1 group I member 2 (Homo sapiens) (UniProt O75469); assay: CYP3A4 induction through human pregnane X receptor (PXR) by small molecules, qHTS assay (AID 1346984); note: nearly all actives have a fitted effect of over 40% in size
In short: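 DPX-2 reporter cells; 24h cpd, 37C; Luciferin-IPA 3uM final x3h; One-Glo 30 min RT; lumi read.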

[15] = target: Nuclear receptor subfamily 1 group I member 2 (Homo sapiens) (UniProt O75469); assay: Human pregnane X receptor (PXR) activation by small molecules, qHTS assay (AID 1346985); note: nearly all actives have a fitted effect of over 40% in size
In short: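 DPX-2 cells (HepG2 co-transfected with a PXR response element and a CYP3A4-promoter luciferase construct) were seeded at 2,000 per well, rested 5 hr at 37C, then exposed to DMSO-dissolved compounds for 24 hr. Activation was read as luciferase luminescence.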

[16] = target: Nuclear receptor subfamily 1 group I member 2 (Rattus norvegicus) (UniProt Q9R1A7); assay: Rat pregnane X receptor (rPXR) activation by small molecules, qHTS assay (AID 1346983); conditions: rPXR luciferase reporter cells, One-Glo luminescence, 24 h; max activation: active compounds read high; note: nearly all actives have a fitted effect of over 20% in size
In short: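 Cell-based rPXR luciferase reporter assay, 2,000 cells per well, rested 5hr at 37 C before compound addition in DMSO, then 24 hr at 37 C. One-Glo reagent was added and luminescence read after 30 min at room temperature.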
% is set by controls: 0 for no effect and ±100 for the full control effect.

Sequence of Cytochrome P450 2C19 (Homo sapiens) (P33261 whole entry, looked up): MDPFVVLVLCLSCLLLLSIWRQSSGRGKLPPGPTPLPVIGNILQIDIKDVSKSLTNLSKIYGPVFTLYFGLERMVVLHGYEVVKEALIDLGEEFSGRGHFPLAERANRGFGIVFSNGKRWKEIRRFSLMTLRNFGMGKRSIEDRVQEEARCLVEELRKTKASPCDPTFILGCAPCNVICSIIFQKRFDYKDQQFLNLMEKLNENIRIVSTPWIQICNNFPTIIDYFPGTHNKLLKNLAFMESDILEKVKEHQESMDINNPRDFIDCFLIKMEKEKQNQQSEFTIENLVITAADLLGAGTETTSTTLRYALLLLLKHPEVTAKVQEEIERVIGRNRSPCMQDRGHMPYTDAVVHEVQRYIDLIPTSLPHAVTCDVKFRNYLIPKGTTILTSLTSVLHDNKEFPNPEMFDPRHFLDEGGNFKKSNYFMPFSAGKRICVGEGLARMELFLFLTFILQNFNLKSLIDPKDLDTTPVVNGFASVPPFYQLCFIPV
Sequence of Cytochrome P450 2C9 (Homo sapiens) (P11712 whole entry, looked up): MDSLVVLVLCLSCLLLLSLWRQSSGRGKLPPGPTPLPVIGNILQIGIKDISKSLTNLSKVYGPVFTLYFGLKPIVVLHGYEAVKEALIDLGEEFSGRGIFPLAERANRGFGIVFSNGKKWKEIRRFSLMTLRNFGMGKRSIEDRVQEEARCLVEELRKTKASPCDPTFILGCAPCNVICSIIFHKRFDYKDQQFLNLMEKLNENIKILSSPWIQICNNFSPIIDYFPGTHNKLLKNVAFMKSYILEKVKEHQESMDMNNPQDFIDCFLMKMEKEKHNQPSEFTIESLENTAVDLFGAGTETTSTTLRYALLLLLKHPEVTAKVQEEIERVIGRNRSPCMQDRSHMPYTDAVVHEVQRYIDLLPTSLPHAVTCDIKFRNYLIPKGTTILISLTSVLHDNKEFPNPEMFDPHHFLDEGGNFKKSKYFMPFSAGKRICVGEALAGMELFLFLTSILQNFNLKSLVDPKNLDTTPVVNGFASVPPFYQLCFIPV
Sequence of Voltage-gated inwardly rectifying potassium channel KCNH2 (Homo sapiens) (Q12809 whole entry, looked up): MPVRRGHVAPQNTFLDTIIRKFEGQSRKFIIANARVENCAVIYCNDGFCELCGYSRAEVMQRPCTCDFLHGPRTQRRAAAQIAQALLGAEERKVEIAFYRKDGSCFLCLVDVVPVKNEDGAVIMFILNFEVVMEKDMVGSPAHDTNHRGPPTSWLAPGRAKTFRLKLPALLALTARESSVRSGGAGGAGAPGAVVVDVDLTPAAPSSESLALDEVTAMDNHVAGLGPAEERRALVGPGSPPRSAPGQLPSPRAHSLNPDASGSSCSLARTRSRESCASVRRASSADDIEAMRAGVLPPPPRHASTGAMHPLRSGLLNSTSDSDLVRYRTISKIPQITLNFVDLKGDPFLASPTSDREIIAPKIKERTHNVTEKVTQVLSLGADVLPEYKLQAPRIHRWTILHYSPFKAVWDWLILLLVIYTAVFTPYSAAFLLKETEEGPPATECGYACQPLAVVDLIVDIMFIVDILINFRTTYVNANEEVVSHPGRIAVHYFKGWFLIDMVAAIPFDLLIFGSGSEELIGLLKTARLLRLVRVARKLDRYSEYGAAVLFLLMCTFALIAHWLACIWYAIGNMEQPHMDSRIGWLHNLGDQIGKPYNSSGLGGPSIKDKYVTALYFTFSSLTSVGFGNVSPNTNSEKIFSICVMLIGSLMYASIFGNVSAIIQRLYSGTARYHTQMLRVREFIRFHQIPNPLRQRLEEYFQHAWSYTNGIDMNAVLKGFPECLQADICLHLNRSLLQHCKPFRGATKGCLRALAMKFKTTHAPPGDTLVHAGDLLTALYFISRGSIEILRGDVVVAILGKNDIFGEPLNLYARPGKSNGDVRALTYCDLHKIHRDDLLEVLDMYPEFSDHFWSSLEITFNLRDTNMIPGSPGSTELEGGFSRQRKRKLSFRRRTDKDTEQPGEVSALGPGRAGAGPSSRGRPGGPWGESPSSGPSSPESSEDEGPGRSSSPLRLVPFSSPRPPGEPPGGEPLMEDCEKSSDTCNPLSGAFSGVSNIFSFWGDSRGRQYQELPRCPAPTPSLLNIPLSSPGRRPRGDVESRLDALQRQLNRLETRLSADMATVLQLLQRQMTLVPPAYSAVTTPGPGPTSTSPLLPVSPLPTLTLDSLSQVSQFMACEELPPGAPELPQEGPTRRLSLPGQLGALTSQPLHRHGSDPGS
Sequence of Cytochrome P450 2D6 (Homo sapiens) (P10635 whole entry, looked up): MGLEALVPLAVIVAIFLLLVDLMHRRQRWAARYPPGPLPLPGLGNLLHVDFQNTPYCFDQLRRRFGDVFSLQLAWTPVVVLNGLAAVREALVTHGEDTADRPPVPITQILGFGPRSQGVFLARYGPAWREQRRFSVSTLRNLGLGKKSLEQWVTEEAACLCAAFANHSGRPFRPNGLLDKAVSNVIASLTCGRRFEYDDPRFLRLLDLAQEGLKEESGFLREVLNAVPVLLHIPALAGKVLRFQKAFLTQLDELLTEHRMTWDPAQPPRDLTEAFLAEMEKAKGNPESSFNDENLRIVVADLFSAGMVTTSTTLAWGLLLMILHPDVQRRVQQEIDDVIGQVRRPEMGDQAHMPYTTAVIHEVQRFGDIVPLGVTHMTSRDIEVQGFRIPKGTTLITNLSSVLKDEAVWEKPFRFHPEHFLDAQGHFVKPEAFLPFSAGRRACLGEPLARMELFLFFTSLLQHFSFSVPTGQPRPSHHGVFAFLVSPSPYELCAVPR
Sequence of Cytochrome P450 1A2 (Homo sapiens) (P05177 whole entry, looked up): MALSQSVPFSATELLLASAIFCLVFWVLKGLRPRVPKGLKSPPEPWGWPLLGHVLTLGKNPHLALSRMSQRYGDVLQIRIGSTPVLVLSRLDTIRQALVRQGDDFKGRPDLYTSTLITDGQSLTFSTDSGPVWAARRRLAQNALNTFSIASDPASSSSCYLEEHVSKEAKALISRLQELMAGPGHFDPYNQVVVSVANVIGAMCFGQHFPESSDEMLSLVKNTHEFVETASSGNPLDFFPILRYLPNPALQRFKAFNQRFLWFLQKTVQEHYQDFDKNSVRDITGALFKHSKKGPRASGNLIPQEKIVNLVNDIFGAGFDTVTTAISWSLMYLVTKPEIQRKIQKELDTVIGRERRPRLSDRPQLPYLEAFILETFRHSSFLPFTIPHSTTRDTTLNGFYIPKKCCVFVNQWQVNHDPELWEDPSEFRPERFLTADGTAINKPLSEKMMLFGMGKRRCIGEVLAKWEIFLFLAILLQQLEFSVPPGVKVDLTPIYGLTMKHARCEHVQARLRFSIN
Sequence of Nuclear receptor subfamily 1 group I member 2 (Homo sapiens) (O75469 whole entry, looked up): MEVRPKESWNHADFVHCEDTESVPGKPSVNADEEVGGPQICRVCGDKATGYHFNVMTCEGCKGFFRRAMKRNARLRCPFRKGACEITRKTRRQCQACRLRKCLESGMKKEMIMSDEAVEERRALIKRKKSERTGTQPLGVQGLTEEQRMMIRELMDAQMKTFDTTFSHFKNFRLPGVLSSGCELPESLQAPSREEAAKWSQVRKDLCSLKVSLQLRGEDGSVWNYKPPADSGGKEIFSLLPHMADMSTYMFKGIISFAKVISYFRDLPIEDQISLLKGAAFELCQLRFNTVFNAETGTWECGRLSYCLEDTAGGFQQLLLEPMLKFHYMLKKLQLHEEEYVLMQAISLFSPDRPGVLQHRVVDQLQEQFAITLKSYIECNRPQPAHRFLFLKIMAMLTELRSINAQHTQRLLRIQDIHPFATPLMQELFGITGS
Sequence of Cytochrome P450 3A4 (Homo sapiens) (P08684 whole entry, looked up): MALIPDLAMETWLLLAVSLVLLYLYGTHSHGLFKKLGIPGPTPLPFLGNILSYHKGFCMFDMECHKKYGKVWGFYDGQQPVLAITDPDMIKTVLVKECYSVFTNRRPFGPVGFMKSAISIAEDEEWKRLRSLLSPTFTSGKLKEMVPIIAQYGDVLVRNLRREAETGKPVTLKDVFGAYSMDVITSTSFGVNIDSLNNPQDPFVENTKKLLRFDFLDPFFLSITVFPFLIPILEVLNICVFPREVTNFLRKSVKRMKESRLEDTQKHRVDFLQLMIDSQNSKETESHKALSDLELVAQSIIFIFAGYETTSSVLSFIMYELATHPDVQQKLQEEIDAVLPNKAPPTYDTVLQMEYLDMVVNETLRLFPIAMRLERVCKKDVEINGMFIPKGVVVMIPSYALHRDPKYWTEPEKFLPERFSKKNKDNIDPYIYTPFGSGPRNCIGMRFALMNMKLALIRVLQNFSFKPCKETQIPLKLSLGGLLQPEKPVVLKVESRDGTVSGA
Sequence of Thyrotropin-releasing hormone receptor (Homo sapiens) (P34981 whole entry, looked up): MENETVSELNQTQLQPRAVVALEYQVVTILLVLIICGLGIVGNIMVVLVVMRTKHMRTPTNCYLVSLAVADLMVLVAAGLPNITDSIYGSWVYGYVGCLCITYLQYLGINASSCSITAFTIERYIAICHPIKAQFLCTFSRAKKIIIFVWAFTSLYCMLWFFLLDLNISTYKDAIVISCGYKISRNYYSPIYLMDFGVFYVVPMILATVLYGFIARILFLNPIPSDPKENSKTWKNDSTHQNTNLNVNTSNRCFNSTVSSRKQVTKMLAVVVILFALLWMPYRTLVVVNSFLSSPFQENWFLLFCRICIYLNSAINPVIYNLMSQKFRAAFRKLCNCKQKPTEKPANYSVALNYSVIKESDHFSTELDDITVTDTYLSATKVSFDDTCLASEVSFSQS
Sequence of Nuclear receptor subfamily 1 group I member 2 (Rattus norvegicus) (Q9R1A7 whole entry, looked up): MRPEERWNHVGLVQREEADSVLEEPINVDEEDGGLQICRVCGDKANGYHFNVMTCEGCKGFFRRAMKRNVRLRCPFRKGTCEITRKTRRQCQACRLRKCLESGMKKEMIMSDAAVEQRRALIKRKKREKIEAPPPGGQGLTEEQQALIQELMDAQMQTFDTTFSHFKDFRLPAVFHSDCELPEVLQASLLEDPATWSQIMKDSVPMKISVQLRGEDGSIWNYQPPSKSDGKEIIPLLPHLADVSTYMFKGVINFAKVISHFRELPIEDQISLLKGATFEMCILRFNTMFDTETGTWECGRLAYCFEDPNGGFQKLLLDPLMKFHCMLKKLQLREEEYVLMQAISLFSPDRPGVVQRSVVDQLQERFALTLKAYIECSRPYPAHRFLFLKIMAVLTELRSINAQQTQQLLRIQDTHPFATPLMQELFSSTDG

COC(=O)C1=C(C)NC(C)=C(C(=O)OCC(C)=O)C1c1ccccc1[N+](=O)[O-] (stereo not given)
inactive: outcome [1] | Potency [2] | outcome [3] | Potency [4] | outcome [5] | outcome [6] | Potency [10]
active: Potency [7] 5.49 µM | Potency [8] 13.8 µM | Potency [9] 2.45 µM

C=CCOCC(O)CS(=O)(=O)O (stereo not given)
inactive: outcome [1] | Potency [2] | outcome [3] | Potency [4] | outcome [5] | Potency [11] | Potency [12] | Potency [8] | Potency [9] | Potency [10] | Potency [13]
active: Potency [7] 80.8 µM

CCC(C)OC(=O)N1CCCCC1CCO (stereo not given)
inactive: outcome [1] | Potency [2] | outcome [3] | Potency [4] | outcome [6] | Potency [11] | Potency [12] | Potency [10] | Potency [13]
active: Potency [7] 35.6 µM | Potency [8] 79.6 µM

NS(=O)(=O)c1cc2c(cc1C(F)(F)F)NC(Cc1ccccc1)NS2(=O)=O (stereo not given)
inactive: outcome [1] | Potency [2] | outcome [3] | Potency [4] | outcome [6] | Potency [11] | Potency [14] | Potency [15] | Potency [9]

C[N+](C)(C)CC[N+]1(C)Cc2c(Cl)c(Cl)c(Cl)c(Cl)c2C1
inactive: outcome [1] | Potency [2] | outcome [3] | Potency [4] | outcome [6] | Potency [11] | max activation [16] -3.39% | Potency [14] | Potency [15] | Potency [7] | Potency [8] | Potency [9] | Potency [10] | Potency [13]
active: Potency [12] 1.55 µM

CCCCNc1ccccc1
inactive: outcome [1] | Potency [2] | outcome [3] | Potency [4] | outcome [6] | Potency [12] | Potency [7] | Potency [8] | Potency [9] | Potency [10] | Potency [13]

CCCCCCCCCCCCCCCCCC(=O)OCCCCCCCCCCCCCC(C)C
inactive: outcome [1] | Potency [2] | outcome [3] | Potency [4] | outcome [6] | Potency [11] | Potency [12] | Potency [8] | Potency [9] | Potency [10] | Potency [13]

O=C1CC2(CCCC2)CC(=O)N1
inactive: outcome [1] | Potency [2] | outcome [3] | Potency [4] | outcome [6] | Potency [11] | Potency [7] | Potency [8] | Potency [9] | Potency [10] | Potency [13]

CCCCCCC(=O)OCC
active: Potency [8] 71 µM
inactive: outcome [1] | Potency [2] | outcome [3] | Potency [4] | outcome [6] | Potency [11] | Potency [12] | Potency [7] | Potency [9] | Potency [10] | Potency [13]

CCCOCC(C)OCC(C)O (stereo not given)
inactive: outcome [1] | Potency [2] | outcome [3] | Potency [4] | outcome [5] | outcome [6] | Potency [10]

CCC(C)(C)C1CCC(OC)CC1 (stereo not given)
active: Potency [11] 30.6 µM
inactive: outcome [1] | Potency [2] | outcome [3] | Potency [4] | outcome [5] | Potency [9] | Potency [10] | Potency [13]

NC1CCN(c2cccc(Cl)n2)CC1
active: Potency [12] 1.23 µM
inactive: outcome [1] | Potency [2] | outcome [3] | Potency [4] | outcome [6] | Potency [11] | Potency [7] | Potency [8] | Potency [10] | Potency [13]

C1CCCCCCCCCCC1
inactive: activation [1] 1.06% [at 11.8 µM] | activity change, negative = cytotoxicity [2] 4.48% [at 19 µM] | caspase activation [3] 0.953% [at 19 µM] | activity change, negative = cytotoxicity [4] 2.86% [at 19 µM] | caspase-3/7 activation [5] 0.0072% [at 19 µM] | activation [11] 7.58% [at 19 µM] | activity change, negative = inhibition [12] -0.464% [at 23.6 µM] | activity change, negative = inhibition [7] -20.8% [at 23.6 µM] | activity change, negative = inhibition [8] -1.08% [at 23.6 µM] | Potency [9] | activity change, negative = inhibition [10] -1.65% [at 15.8 µM] | activity change, negative = inhibition [13] 3.28% [at 23.6 µM]

CCC(=O)/C=C/c1ccc(OC)cc1
active: Potency [8] 39.9 µM | Potency [9] 20 µM
inactive: outcome [1] | Potency [2] | outcome [3] | Potency [4] | outcome [5] | outcome [6] | Potency [10] | Potency [13]

Cc1ccccc1C(=O)O
active: Potency [11] 30.1 µM
inactive: Potency [2] | outcome [3] | outcome [5] | outcome [6] | Potency [12] | Potency [7] | Potency [8] | Potency [9] | Potency [10] | Potency [13]

CCCCc1ccc(N)cc1
inactive: Potency [2] | outcome [3] | Potency [4] | outcome [5] | outcome [6] | Potency [11] | Potency [10]
active: Potency [7] 39.9 µM | Potency [8] 44.8 µM | Potency [9] 35.6 µM

Cc1cc(C)c(NC(=O)CN(CC(=O)O)CC(=O)O)c(C)c1Br
inactive: Potency [2] | outcome [3] | Potency [4] | outcome [6] | Potency [11] | Potency [14] | Potency [15] | Potency [12] | Potency [7] | Potency [8] | Potency [9] | Potency [10] | Potency [13]

From PubChem BioAssay (Tox21)
